Unmarked numbers belong to inactive results.

Sequence of UniProt Q15149 (Q15149 whole entry): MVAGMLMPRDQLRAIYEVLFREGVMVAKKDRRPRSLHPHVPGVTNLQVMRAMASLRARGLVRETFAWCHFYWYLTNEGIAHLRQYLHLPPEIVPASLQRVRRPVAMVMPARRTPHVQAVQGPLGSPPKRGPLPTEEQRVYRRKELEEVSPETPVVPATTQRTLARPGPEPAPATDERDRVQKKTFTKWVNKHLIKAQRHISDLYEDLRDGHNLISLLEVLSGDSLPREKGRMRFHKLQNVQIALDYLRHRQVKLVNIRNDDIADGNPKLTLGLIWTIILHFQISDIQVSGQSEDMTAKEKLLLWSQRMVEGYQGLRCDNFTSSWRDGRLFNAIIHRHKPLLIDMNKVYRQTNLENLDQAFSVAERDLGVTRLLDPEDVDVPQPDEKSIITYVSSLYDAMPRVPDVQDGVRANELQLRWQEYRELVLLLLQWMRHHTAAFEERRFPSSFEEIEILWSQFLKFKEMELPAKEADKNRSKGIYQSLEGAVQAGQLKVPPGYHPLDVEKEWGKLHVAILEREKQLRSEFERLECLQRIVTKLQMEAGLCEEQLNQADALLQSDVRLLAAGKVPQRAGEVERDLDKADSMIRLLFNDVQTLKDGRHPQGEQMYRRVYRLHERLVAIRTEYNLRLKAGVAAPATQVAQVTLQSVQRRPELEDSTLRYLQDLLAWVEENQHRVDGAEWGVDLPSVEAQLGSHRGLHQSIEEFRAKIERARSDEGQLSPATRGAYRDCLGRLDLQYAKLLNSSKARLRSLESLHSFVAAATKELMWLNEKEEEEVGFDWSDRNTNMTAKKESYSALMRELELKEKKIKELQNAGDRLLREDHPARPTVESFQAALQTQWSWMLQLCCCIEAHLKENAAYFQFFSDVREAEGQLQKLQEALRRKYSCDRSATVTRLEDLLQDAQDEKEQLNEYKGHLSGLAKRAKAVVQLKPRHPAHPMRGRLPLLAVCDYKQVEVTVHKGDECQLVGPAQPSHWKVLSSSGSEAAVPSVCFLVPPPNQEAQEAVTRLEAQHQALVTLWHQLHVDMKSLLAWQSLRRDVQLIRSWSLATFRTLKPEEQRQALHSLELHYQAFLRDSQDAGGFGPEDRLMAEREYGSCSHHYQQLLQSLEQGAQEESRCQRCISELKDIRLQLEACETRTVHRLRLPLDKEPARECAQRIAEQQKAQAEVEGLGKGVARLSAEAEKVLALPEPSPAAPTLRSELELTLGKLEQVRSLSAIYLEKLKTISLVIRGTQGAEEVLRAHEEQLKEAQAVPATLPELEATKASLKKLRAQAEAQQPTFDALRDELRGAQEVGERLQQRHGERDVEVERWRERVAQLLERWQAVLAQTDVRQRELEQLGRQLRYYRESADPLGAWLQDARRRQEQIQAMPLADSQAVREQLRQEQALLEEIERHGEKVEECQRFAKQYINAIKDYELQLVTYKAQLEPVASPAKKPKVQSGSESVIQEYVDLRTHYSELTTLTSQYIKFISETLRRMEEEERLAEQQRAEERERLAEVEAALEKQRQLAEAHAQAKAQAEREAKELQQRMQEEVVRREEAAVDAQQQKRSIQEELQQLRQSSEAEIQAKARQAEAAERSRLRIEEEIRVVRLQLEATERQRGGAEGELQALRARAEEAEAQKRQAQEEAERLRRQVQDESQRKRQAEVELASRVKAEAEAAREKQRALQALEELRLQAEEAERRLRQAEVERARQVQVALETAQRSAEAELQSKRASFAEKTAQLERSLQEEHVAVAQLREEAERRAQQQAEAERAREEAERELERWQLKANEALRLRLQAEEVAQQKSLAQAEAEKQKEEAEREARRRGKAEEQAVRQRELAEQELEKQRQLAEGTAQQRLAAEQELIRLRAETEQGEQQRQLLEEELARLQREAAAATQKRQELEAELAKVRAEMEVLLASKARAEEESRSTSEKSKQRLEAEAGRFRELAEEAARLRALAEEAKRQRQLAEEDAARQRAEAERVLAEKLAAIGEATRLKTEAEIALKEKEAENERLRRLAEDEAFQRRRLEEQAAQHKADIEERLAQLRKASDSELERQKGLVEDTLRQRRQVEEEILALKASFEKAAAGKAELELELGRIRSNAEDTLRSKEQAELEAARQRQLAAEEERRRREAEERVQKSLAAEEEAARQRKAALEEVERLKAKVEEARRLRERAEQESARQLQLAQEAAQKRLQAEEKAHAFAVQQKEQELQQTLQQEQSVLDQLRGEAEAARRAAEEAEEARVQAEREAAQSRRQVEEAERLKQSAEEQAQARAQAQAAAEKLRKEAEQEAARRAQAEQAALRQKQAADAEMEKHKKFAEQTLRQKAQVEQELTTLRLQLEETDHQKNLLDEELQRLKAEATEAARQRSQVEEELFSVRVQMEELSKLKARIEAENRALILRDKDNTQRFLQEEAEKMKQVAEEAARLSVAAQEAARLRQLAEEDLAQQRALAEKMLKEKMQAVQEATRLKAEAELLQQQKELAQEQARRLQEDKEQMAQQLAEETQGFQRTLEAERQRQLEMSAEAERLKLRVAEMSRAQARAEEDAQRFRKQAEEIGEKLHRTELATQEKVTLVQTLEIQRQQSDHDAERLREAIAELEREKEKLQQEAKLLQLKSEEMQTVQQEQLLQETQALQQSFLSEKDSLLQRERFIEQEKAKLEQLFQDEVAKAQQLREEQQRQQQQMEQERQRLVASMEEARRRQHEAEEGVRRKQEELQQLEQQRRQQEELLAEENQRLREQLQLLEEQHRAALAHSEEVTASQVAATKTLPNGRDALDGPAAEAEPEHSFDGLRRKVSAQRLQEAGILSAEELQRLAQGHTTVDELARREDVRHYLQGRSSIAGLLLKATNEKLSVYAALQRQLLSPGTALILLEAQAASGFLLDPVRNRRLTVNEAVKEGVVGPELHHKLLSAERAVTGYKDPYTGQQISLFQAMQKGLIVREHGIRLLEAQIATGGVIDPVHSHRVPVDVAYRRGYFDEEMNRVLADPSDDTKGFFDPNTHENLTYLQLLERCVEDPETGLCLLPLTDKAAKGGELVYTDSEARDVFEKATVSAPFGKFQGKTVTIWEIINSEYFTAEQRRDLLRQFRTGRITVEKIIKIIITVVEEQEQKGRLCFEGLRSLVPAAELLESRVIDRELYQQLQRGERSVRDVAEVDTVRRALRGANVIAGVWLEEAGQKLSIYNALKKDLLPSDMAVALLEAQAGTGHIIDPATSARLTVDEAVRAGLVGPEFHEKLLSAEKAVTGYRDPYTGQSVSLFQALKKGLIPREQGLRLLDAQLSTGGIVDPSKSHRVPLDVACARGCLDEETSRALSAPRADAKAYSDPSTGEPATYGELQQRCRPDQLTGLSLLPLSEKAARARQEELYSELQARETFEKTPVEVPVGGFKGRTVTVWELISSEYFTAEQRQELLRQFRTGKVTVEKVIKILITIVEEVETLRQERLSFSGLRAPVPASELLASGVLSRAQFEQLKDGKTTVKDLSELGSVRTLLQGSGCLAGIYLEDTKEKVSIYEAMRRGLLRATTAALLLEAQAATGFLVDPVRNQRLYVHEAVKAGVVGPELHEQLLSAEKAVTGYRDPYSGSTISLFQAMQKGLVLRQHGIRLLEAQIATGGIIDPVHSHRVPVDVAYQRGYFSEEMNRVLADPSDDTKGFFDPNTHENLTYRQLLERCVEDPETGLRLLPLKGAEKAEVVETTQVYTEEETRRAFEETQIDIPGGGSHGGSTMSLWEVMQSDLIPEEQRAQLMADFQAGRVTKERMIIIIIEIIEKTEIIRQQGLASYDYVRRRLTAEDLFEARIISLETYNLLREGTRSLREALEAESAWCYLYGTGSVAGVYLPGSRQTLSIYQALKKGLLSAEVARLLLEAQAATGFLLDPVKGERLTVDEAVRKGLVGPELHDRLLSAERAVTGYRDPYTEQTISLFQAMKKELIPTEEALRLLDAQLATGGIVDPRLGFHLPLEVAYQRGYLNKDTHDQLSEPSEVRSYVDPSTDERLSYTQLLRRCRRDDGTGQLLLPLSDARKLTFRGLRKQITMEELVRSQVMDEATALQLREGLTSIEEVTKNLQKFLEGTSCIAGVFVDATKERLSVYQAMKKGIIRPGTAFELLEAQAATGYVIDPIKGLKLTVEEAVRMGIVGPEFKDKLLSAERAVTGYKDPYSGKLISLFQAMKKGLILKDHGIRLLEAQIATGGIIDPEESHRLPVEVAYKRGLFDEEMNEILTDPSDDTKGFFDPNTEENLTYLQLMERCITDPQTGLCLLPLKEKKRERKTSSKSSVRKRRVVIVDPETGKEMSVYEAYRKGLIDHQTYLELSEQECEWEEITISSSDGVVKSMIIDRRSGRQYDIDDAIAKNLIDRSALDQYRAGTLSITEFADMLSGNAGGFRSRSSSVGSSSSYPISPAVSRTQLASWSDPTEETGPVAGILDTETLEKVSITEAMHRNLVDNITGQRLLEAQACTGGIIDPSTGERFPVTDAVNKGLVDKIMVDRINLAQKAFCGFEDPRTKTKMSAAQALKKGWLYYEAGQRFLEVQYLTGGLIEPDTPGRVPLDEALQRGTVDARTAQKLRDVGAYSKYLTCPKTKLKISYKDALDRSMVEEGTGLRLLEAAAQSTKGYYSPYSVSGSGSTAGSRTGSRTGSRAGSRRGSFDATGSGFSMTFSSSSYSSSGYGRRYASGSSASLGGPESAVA
Sequence of UniProt P04406 (P04406 whole entry, looked up): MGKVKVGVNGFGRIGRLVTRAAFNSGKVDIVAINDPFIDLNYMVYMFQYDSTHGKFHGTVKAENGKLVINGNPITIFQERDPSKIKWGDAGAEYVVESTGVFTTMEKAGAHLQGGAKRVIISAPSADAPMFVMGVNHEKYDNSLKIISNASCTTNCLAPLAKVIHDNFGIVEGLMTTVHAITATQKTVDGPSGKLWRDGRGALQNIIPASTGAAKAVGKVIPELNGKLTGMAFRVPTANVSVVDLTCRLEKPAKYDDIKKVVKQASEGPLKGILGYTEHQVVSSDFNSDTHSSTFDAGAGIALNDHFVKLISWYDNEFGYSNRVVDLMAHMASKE
Sequence of UniProt P60981 (P60981 whole entry): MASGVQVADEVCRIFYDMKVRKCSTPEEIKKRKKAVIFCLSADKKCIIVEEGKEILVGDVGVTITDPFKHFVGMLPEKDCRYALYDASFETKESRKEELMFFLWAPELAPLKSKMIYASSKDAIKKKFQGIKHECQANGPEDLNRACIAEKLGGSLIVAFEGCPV

Compound in the test: C#CCNC(=O)CCSSCCC(=O)NCCc1ccc(C=O)c(C=O)c1
Nature of the test: lysine labeling ratio R10:1 (500 µM / 50 µM probe), SILAC-ABPP in living cells; higher = lower intrinsic lysine reactivity toward the probe, active = 2 or less. To be noted: HeLa; probe concentrations 500 vs 50 µM. In outline: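 With forward and reverse label swaps, light and heavy SILAC HeLa cells, alive and in PBS at room temperature, were exposed to either 500 µM or 50 µM of an alkyne-tagged lysine probe bearing a disulfide link. After mixing, lysates were clicked to biotin-azide, cut with trypsin, pulled down on neutravidin, freed with DTT, alkylated and analysed on a TIMS-TOF Pro by LC-MS/MS. The per-lysine value R is the median over forward and reverse replicates of the filtered median high-probe/low-probe MS1 peptide ratio. It is capped at 20.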
Consider “CD58 (lysine site: K60) (UniProt P19256)”, for which the “lysine labeling ratio R10:1” value is 6.36.
On to “FASN (lysine site: K673) (UniProt P49327)”, for which the “lysine labeling ratio R10:1” value was 2.24.
Under “SURF4 (lysine site: K139) (UniProt O15260)” stands 3.69; under UniProt P60228 (lysine site: K409), 2.54; under “ADAM9 (lysine site: K290) (UniProt Q13443)”, 2.64.
For UniProt Q15149 (lysine site: K923), the “lysine labeling ratio R10:1” value is 9.2.
The result for “ERP29 (lysine site: K137) (UniProt P30040)” reads 6.12; that for “EBP (lysine site: K106) (UniProt Q15125)”, 4.19.
On to “GNG12 (lysine site: K34) (UniProt Q9UBI6)”, for which the “lysine labeling ratio R10:1” value was 2.84.
Consider “PROCR (lysine site: K192) (UniProt Q9UNN8)”, for which the “lysine labeling ratio R10:1” value is 2.15.
The result for “VAPB (lysine site: K174) (UniProt O95292)” reads 1.61 (active); that for “ITGA2 (lysine site: K718) (UniProt P17301)”, 2.51; that for “DISP1 (lysine site: K908) (UniProt Q96F81)”, 3.35.
Under UniProt Q9UKX5 (lysine site: K256) stands 5.46.
Under “CELSR2 (lysine site: K2001) (UniProt Q9HCU4)” stands 1.5 (active); under “TKT (lysine site: K538) (UniProt P29401)”, 1.86 (active).
Regarding “DST (lysine site: K3977) (UniProt Q03001)”, the “lysine labeling ratio R10:1” value was 1.83 (active).
Under “HSPE1 (lysine site: K86) (UniProt P61604)” stands 1.85 (active); under “TNKS1BP1 (lysine site: K1676) (UniProt Q9C0C2)”, 2.22.
In the case of “TPI1 (lysine site: K194) (UniProt P60174)”, the “lysine labeling ratio R10:1” value is 1.22 (active).
As for “DSTN (lysine site: K92) (UniProt P60981)”, the “lysine labeling ratio R10:1” value is 2.43.
For the target UniProt Q15149 (lysine site: K2154), the “lysine labeling ratio R10:1” value is 1.47 (active).
The result for “IQGAP1 (lysine site: K856) (UniProt P46940)” reads 1.47 (active); that for UniProt O95084 (lysine site: K185), 2.74; that for “ASPH (lysine site: K588) (UniProt Q12797)”, 1.1 (active).
Under “LAMB1 (lysine site: K1370) (UniProt P07942)” stands 1.61 (active); under UniProt P62277 (lysine site: K43), 7.76.
The result for “HSPD1 (lysine site: K369) (UniProt P10809)” reads 2.45; that for “TLN1 (lysine site: K687) (UniProt Q9Y490)”, 3.61; that for “RPLP2 (lysine site: K25) (UniProt P05387)”, 2.1.
UniProt Q8WXI7 (lysine site: K13072): the “lysine labeling ratio R10:1” value is 11.1.
In the case of UniProt Q8WXI7 (lysine site: K12623), the “lysine labeling ratio R10:1” value was 3.22.
Regarding “CD97 (lysine site: K422) (UniProt P48960)”, the “lysine labeling ratio R10:1” value is 2.07.
With “CD63 (lysine site: K162) (UniProt P08962)”, the “lysine labeling ratio R10:1” value is 4.92.
Under “MCAM (lysine site: K153) (UniProt P43121)” stands 4.14; under “NECTIN3 (lysine site: K255) (UniProt Q9NQS3)”, 4.2; under “GAPDH (lysine site: K117) (UniProt P04406)”, 3.17.
Under “PTPRJ (lysine site: K281) (UniProt Q12913)” stands 0.907 (active); under “TLN1 (lysine site: K1221) (UniProt Q9Y490)”, 1.89 (active); under “ATAD3B (lysine site: K281) (UniProt Q5T9A4)”, 12.6.

For the origin of these results see the supplement of paper PMC11001985.
